Inconclusive results are not listed. The source made the active and inactive calls. Calls follow the shape of the dose curve; as a rule, active = well fitted curve in the direction sought with a large enough effect; inconclusive = small, poorly fitted or top-dose-only effect, or another doubt; inactive = no such curve, though single readings can be large; an effect the other way counts as inactive or inconclusive.
Columns and labels:
[1] = Confirmation and Secondary Assay for Modulators of Hemoglobin Beta Chain Splicing at IVS2 654 locus (AID 910);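 also: HeLa cells stably carrying EGFP split by mutant beta-globin IVS2-654 intron; per-well total GFP intensity by laser scanning cytometry after 2-day treatment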
In short: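 Readout: per-well total peak green fluorescence (488 nm ex, 500–520 nm em) from objects 5–250 µm, reflecting correct splicing of an EGFP-654 reporter. Compounds were applied for 2 days at 37 °C to overnight-plated HeLa EGFP-654 cells; controls were DMSO and 500 nM IVS2-654 PNA.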

[2] = Cell Viability - LYMP2-001 (AID 921); also: series mostly up to about 92 µM; nearly all actives have a fitted effect of over 70% in size
In short: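 A lymphoblastoid cell line of human origin was treated with library compounds across a concentration series for 24 hours, and viable cell number was estimated from ATP-driven luciferase light output. Hill modeling gave AC50.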

[3] = Confirmation and Secondary Assay for Modulators of Hemoglobin Beta Chain Splicing at IVS2 705 locus (AID 930);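 also: HeLa cells stably expressing the EGFP-705 splicing reporter; GFP fluorescence per well restored by corrected splicing of the IVS2-705 intron in EGFP; series mostly up to about 46 µM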
In short: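 Per-well GFP, captured at 1 x 8 µm resolution with 488 nm excitation, served as the read-out for HeLa EGFP-705 cells incubated 2 days with test compound versus DMSO.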

[4] = MultiTox-Fluor Cytotoxicity Assay - LYMP1-001 - Dead Cells (AID 946)
In short: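 LYMP1-001 lymphoblastoid cells (2500/well) treated 16 h at 37 C. Dead-cell protease cleavage of bis-AAF-R110 read at Ex/Em 485/520. Normalized to DMSO and 15 uM tetraoctylammonium bromide; AC50 from Hill fits.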

[5] = Cell Viability - LYMP1-002 - Assay at 16 hr (AID 948)
In short: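 In this qHTS, lymphoblastoid LYMP1-002 cells (human) receive compounds for 16 hr at 37 C. Viability is taken from CellTiter-Glo ATP luminescence, and AC50 derives from standard Hill fits.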

[6] = MultiTox-Fluor Cytotoxicity Assay - LYMP1-002 - Live Cells (AID 955)
In short: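 LYMP1-002 lymphoblastoid cells; 2500 cells/well; 16 hr compound exposure, 37 C; MultiTox-Fluor reagent 60 min RT; live-cell fluorescence Ex/Em=405/510; qHTS concentration-response, Hill-equation AC50; tetraoctylammonium bromide positive control.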

[7] = MultiTox-Fluor Cytotoxicity Assay - LYMP1-003 - Dead Cells (AID 961); also: nearly all actives have a fitted effect of over 70% in size
In short: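 LYMP1-003 human lymphoblastoid cells (2500/well) exposed to compound 16 h at 37 C in complete medium; dead-cell protease read with bis-AAF-R110 fluorescence (Ex/Em 485/520) after 60 min at room temperature. Normalized to DMSO and 15 uM tetraoctylammonium bromide; AC50 from Hill fit.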

[8] = MultiTox-Fluor Cytotoxicity Assay - LYMP1-003 - Live Cells (AID 962);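 also: cytotoxic hits lower the live-cell protease signal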
In short: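 Readout: live-cell fluorescence (Ex/Em=405/510) from GF-AFC cleavage after 60 min MultiTox-Fluor reagent at room temperature. Lymphoblastoid LYMP1-003 cells, 16 hr compound treatment, 37 C. Concentration-response fitted to standard Hill equation for AC50.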

[9] = Cell Viability - LYMP1-003 - Assay at 24 hr (AID 963)
In short: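 CellTiter-Glo luminescence (intracellular ATP) read after 24 hr, 37 C compound exposure of 2500 LYMP1-003 human lymphoblastoid cells/well in complete medium; qHTS concentration series; AC50 via standard Hill equation.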

[10] = Cell Viability - LYMP1-003 - Assay at 40 hr (AID 964); also: series mostly up to about 92 µM; nearly all actives have a fitted effect of over 60% in size
In short: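 LYMP1-003 lymphoblastoid cells, 2500/well; 5 hr preincubation, 40 hr compound exposure, 37 C; CellTiter-Glo 30 min RT; luminescence; Hill-fit AC50. Positive control tetraoctylammonium bromide.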

[11] = Cell Viability - LYMP2-003 (AID 965);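 also: cells exposed to compounds for 24 h before reading; nearly all actives have a fitted effect of over 50% in size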
In short: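 qHTS, human lymphoblastoid line, 2500 cells/well, complete medium. 24 h drug, 37 C. ATP-based luminescent readout; Hill-fit AC50.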

[12] = Cell Viability - LYMP2-004 (AID 966); also: nearly all actives have a fitted effect of over 65% in size
In short: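 Luminescent ATP read-out (CellTiter-Glo, 30 min RT) after 24 hr compound exposure at 37 C; 2500 lymphoblastoid cells/well, complete medium. Decrease in ATP = cytotoxicity; AC50 from standard Hill model.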

[13] = Cell Viability - LYMP2-005 (AID 967); also: series mostly up to about 92 µM
In short: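 Luciferase-based ATP quantitation served as the viability measure in human lymphoblastoid LYMP2-005 cells exposed to test compounds for 24 h at 37 C in complete culture medium. Potency (AC50) was obtained by fitting concentration-response curves with the Hill equation.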

[14] = Cell Viability - LYMP2-009 (AID 968); also: series mostly up to about 92 µM; nearly all actives have a fitted effect of over 55% in size
[15] = Cell Viability - LYMP2-011 (AID 969); also: nearly all actives have a fitted effect of over 60% in size
In short: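 Luminescent ATP read-out (CellTiter-Glo, 30 min RT) after 24 hr compound exposure at 37 C in human lymphoblastoid cells, 2500 cells/well. Decreasing ATP indicates cytotoxicity; AC50 from standard Hill fit.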

[16] = Cell Viability - LYMP2-013 (AID 970); also: series mostly up to about 92 µM; nearly all actives have a fitted effect of over 55% in size
In short: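 CellTiter-Glo luminescence (cellular ATP) read after 30 min at RT. Cells: human lymphoblastoid line, 2500/well, 24 hr compound exposure at 37 C. Tetraoctylammonium bromide positive control; AC50 via standard Hill fit of qHTS titrations.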

[17] = Cell Viability - LYMP2-015 (AID 971); also: nearly all actives have a fitted effect of over 55% in size
In short: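 qHTS cytotoxicity: 2500 cells/well, 5 hr 37 C, compound 24 hr 37 C, CellTiter-Glo 30 min RT, luminescence. Loss of ATP = toxicity; AC50 via standard Hill fit.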

[18] = Cell Viability - LYMP2-017 (AID 972); also: series mostly up to about 92 µM; nearly all actives have a fitted effect of over 55% in size
In short: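 Luminescent ATP read-out (CellTiter-Glo, 30 min RT) reports viable cell number. Cells: human lymphoblastoid line, 2500 per well, 5 hr preincubation, 24 hr compound exposure at 37 C. AC50 is derived from qHTS concentration-response data using the standard Hill model.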

[19] = Cell Viability - LYMP2-019 (AID 973); also: nearly all actives have a fitted effect of over 55% in size
In short: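 qHTS, 1536-well; 2500 cells/well; 5 hr pre-incubation, 24 hr compound exposure, 37 C; CellTiter-Glo added, 30 min RT; luminescence read; AC50 via standard Hill equation.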

[20] = Cell Viability - LYMP2-021 (AID 974)
In short: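 ATP luminescence (CellTiter-Glo, 30 min RT) after 24 h compound exposure at 37 C; 2500 human lymphoblastoid cells/well, 5 h settle beforehand. Cytotoxicity = concentration-dependent ATP drop, AC50 by Hill fit.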

[21] = Cell Viability - LYMP2-023 (AID 975)
In short: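 CellTiter-Glo luminescence after 30 min at room temperature; decrease in intracellular ATP reflects toxicity. Cells: human lymphoblastoid line, 2500/well, 24 hr compound exposure at 37 C. AC50 fitted to standard Hill equation from concentration-response.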

Measured: outcome

O=C(Nc1ccccc1)Nc1ccccc1
inactive: [1] | [2] | [3] | [4] | [5] | [6] | [7] | [8] | [9] | [10] | [11] | [12] | [13] | [14] | [15] | [16] | [17] | [18] | [19] | [20] | [21]

From PubChem BioAssay (NCATS)
